Inconclusive results are not listed. A number with no mark means an inactive call. Calls of active or inactive are those of the source. The call rests on the fitted dose curve; in most records, active means well fitted curve in the direction sought with a large enough effect; inconclusive means small, poorly fitted or top-dose-only effect, or another doubt; inactive means no such curve, though single readings can be large; an effect the other way counts as inactive or inconclusive.
biological target: Calcium and integrin-binding protein 1 (Homo sapiens) (UniProt Q99828); test: Primary qHTS for Identification of Calcium Integrin Binding Protein 1 (CIB1) Competitor (AID 1508620); details: CIB1-GST / FITC-alphaIIb peptide fluorescence polarization; series mostly up to 57.7 µM; activity change, negative = inhibition: at the top concentration;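 further: GST tagged CIB1 binding a fluorescein labelled alphaIIb integrin peptide tracer; top concentration of the series differs between compounds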
Procedure, shortened: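 Fluorescence polarization competition: CIB1-GST (1 uM final) preincubated with compound 15 min at room temperature, then FITC-labeled alphaIIb peptide (100 nM final) added for another 15 min. Polarization read at Ex 480/Em 540.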
On the % scale 0 is the no-effect control and ±100 the full control effect.

Sequence of Calcium and integrin-binding protein 1 (Homo sapiens) (Q99828 whole entry, looked up): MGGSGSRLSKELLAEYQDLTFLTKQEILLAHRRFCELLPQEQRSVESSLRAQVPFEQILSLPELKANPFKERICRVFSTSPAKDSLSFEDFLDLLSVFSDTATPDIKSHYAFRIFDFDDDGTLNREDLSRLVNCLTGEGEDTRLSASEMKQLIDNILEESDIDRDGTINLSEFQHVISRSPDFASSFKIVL

| Compound | activity change, negative = inhibition | outcome |
| --- | --- | --- |
| COc1ccc(-c2c(-c3ccc(O)cc3O)n[nH]c2C)cc1 | -2.12% [at 114 µM] |  |
| Cc1ccccc1C(C(=O)NC1CCCC1)N(C(=O)Cn1cnc2ccccc21)c1cccc(F)c1 (centres undefined) | -7.81% |  |
| COc1cc2nccc(Oc3ccc(NC(=O)NC4CC4)c(Cl)c3)c2cc1C(N)=O |  | inactive |
| COc1ccc(CCN2CCN(CCCc3ccccc3)CC2)cc1OC |  | inactive |
| CCOc1cc(C(=O)Nc2ccc(Cl)c(-c3nc4ccccc4[nH]3)c2)cc(OCC)c1OCC |  | inactive |
| Cc1cccc(-c2nn(C(=S)Nc3ccccc3)cc2-c2ccnc3ccccc23)n1 | -4.56% |  |
| S=C(NCc1ccc2c(c1)OCO2)N1CCN(c2ncnc3c2oc2ccccc23)CC1 |  | inactive |
| O=C(Nc1cccnc1)N1CCC(Cc2cccc(Oc3ccc(C(F)(F)F)cn3)c2)CC1 |  | inactive |
| CCCS(=O)(=O)Nc1ccc(F)c(C(=O)c2c[nH]c3ncc(Cl)cc23)c1F |  | inactive |
| CCOc1ccn(-c2ccc(F)cc2)c(=O)c1C(=O)Nc1ccc(Oc2ccnc(N)c2Cl)c(F)c1 |  | inactive |
| OC[C@H](Cc1ccccc1)Nc1nc(Oc2ccc3c(c2)CCC3)nc2c1ncn2Cc1ccc(-c2ccccc2)cc1 | 0.172% |  |
| CC1(C)SCCN(S(=O)(=O)c2ccc(OCC#CCO)cc2)[C@@H]1C(=O)NO | 0.575% |  |
| CC1(C)Cc2c(-c3ccccc3)c(-c3ccc(Cl)cc3)c(CC(=O)O)n2C1 |  | inactive |
| C[C@]1(c2nc3c(C(N)=O)cccc3[nH]2)CCCN1 | 4.16% |  |
| CCOC(=O)N[C@@H]1CC[C@@H]2[C@@H](C1)C[C@H]1C(=O)O[C@H](C)[C@H]1[C@@H]2C=Cc1ccc(-c2cccc(F)c2)cn1 | 1.99% |  |
| Cn1c(=O)c(F)c(Nc2ccc(I)cc2F)c2c(=O)n(C[C@@H](O)CO)cnc21 | 2.06% |  |
| CNC(=O)c1ccccc1Sc1ccc2c(/C=C/c3ccccn3)n[nH]c2c1 |  | inactive |
| COCC(=O)NCC=Cc1ccc2ncnc(Nc3ccc(Oc4ccc(C)nc4)c(C)c3)c2c1 | 0.999% |  |
| Nc1cccc(S(=O)(=O)N2CCCN(S(=O)(=O)c3ccc4c(c3)OCCO4)CC2)c1 | -2.63% |  |

| Compound | activity change, negative = inhibition | outcome |
| --- | --- | --- |
| Cc1cc(-c2ccc(CC(=O)Nc3ccc(-c4cccnc4)cc3)cc2)ccn1 | 5.7% |  |
| O=C(C=Cc1ccc(/C=C/C(=O)Nc2ccc(C3=NCCN3)cc2)cc1)Nc1ccc(C2=NCCN2)cc1 | -3.31% |  |
| NC(=O)c1ccc(-c2nc(-c3ccc4c(c3)OCO4)c(-c3ccccn3)[nH]2)cc1 | -11.9% |  |
| O=S(=O)(N=Cc1c(O)ccc2ccccc12)c1cccs1 | -3.62% |  |
| COc1ccc(COc2cc3oc(=O)c4cc(C(C)O)ccc4c3cc2OC)cc1 (centres undefined) | 0.909% |  |
| CN(C)C(=O)c1ccc(S(=O)(=O)c2ccc(NC(=O)[C@@](C)(O)C(F)(F)F)c(Cl)c2)cc1 |  | inactive |
| Cc1cc(C=c2sc3nc4ccccc4n3c2=O)c(C)n1-c1ccccc1 | -1.61% |  |
| CCOc1ccc(Cc2cc([C@@H]3O[C@H](CO)[C@@H](O)[C@H](O)[C@@H]3O)ccc2Cl)cc1 | 0.0626% |  |
| CCOc1cc(C=C2C(=O)N(c3ccccc3)N=C2C)cc(Cl)c1OCC(=O)OC | -19.1% |  |
| CC(C=CC1=C(C)CCCC1(C)C)=CC=CC(C)=CC(=O)O |  | inactive |
| Cc1c(CN2CCN(C(=O)C(C)C)CC2)sc2c(N3CCOCC3)nc(-c3cnc(N)nc3)nc12 | -3.05% |  |
| C[C@]12CC[C@H](O)CC1=CC[C@@H]1[C@H]2CC[C@]2(C)C(c3cccnc3)=CC[C@H]12 | -1.62% [at 30.2 µM] |  |
| COc1ccc(-c2ccc3c(N4CCOC[C@H]4C)nc(N4CCOC[C@H]4C)nc3n2)cc1CO | -1.08% |  |
| Cc1ccc(NC(=O)c2cccc(C(C)(C)C#N)c2)cc1Nc1ccc2ncn(C)c(=O)c2c1 | -6.36% |  |
| COc1cc(Oc2ccnc3cc(OC)c(OC)cc23)ccc1NC(=O)NC(C)c1nccs1 (centres undefined) |  | inactive |
| COc1nc(-c2ccc3c(c2)OCO3)n(-c2ccc(NC(=O)CSc3ccccc3)cc2)n1 |  | inactive |
| CN(C(=O)c1ccc(F)cc1C(F)(F)F)C1CCN(c2nnc(-c3ccnn3C)c3ccccc23)CC1 |  | inactive |
| COc1ccc([C@@H]2CC(=O)c3c(O)cc(O[C@@H]4O[C@H](CO[C@@H]5O[C@@H](C)[C@H](O)[C@@H](O)[C@@H]5O)[C@@H](O)[C@H](O)[C@@H]4O)cc3O2)cc1O |  | inactive |

tested on: not listed separately; test: Primary qHTS for small molecule stabilizers of the endoplasmic reticulum resident proteome: Secreted ER Calcium Modulated Protein (SERCaMP) assay (AID 1508630); details: SH-SY5Y GLuc-SERCaMP (Gaussia luciferase released on ER calcium loss) secretion, thapsigargin, luminescence; series mostly up to 38.4 µM; activity change, negative = inhibition: at the top concentration
Procedure, shortened: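 The SH-SY5Y reporter protocol was run at 3 concentrations up to 38.3 uM (primary) or 11 concentrations (follow-up): 16 h compound, 100 nM thapsigargin for 4 h, then extracellular luciferase luminescence.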

| Compound | activity change, negative = inhibition |
| --- | --- |
| COc1ccc(-c2c(-c3ccc(O)cc3O)n[nH]c2C)cc1 | -15.4% [at 76.3 µM] |
| Cc1ccccc1C(C(=O)NC1CCCC1)N(C(=O)Cn1cnc2ccccc21)c1cccc(F)c1 (centres undefined) | 65.1% |
| COc1cc2nccc(Oc3ccc(NC(=O)NC4CC4)c(Cl)c3)c2cc1C(N)=O | 115% |
| COc1ccc(CCN2CCN(CCCc3ccccc3)CC2)cc1OC | 32% |
| CCOc1cc(C(=O)Nc2ccc(Cl)c(-c3nc4ccccc4[nH]3)c2)cc(OCC)c1OCC | 0% |
| Cc1cccc(-c2nn(C(=S)Nc3ccccc3)cc2-c2ccnc3ccccc23)n1 | 11.5% |
| S=C(NCc1ccc2c(c1)OCO2)N1CCN(c2ncnc3c2oc2ccccc23)CC1 | -15.3% [at 76.3 µM] |
| O=C(Nc1cccnc1)N1CCC(Cc2cccc(Oc3ccc(C(F)(F)F)cn3)c2)CC1 | -46.8% |
| CCCS(=O)(=O)Nc1ccc(F)c(C(=O)c2c[nH]c3ncc(Cl)cc23)c1F | 50.7% |
| CCOc1ccn(-c2ccc(F)cc2)c(=O)c1C(=O)Nc1ccc(Oc2ccnc(N)c2Cl)c(F)c1 | 0% |
| OC[C@H](Cc1ccccc1)Nc1nc(Oc2ccc3c(c2)CCC3)nc2c1ncn2Cc1ccc(-c2ccccc2)cc1 | 29.4% |
| CC1(C)SCCN(S(=O)(=O)c2ccc(OCC#CCO)cc2)[C@@H]1C(=O)NO | 3.69% |
| CC1(C)Cc2c(-c3ccccc3)c(-c3ccc(Cl)cc3)c(CC(=O)O)n2C1 | 2.38% |
| C[C@]1(c2nc3c(C(N)=O)cccc3[nH]2)CCCN1 | 120% |
| CCOC(=O)N[C@@H]1CC[C@@H]2[C@@H](C1)C[C@H]1C(=O)O[C@H](C)[C@H]1[C@@H]2C=Cc1ccc(-c2cccc(F)c2)cn1 | 101% |
| Cn1c(=O)c(F)c(Nc2ccc(I)cc2F)c2c(=O)n(C[C@@H](O)CO)cnc21 | 0% |
| CNC(=O)c1ccccc1Sc1ccc2c(/C=C/c3ccccn3)n[nH]c2c1 | -2.21% |
| COCC(=O)NCC=Cc1ccc2ncnc(Nc3ccc(Oc4ccc(C)nc4)c(C)c3)c2c1 | 12% |
| Nc1cccc(S(=O)(=O)N2CCCN(S(=O)(=O)c3ccc4c(c3)OCCO4)CC2)c1 | -25.4% |

| Compound | activity change, negative = inhibition |
| --- | --- |
| Cc1cc(-c2ccc(CC(=O)Nc3ccc(-c4cccnc4)cc3)cc2)ccn1 | 0% |
| O=C(C=Cc1ccc(/C=C/C(=O)Nc2ccc(C3=NCCN3)cc2)cc1)Nc1ccc(C2=NCCN2)cc1 | 23.1% |
| NC(=O)c1ccc(-c2nc(-c3ccc4c(c3)OCO4)c(-c3ccccn3)[nH]2)cc1 | -20.7% |
| O=S(=O)(N=Cc1c(O)ccc2ccccc12)c1cccs1 | 44.4% |
| COc1ccc(COc2cc3oc(=O)c4cc(C(C)O)ccc4c3cc2OC)cc1 (centres undefined) | -9.79% |
| CN(C)C(=O)c1ccc(S(=O)(=O)c2ccc(NC(=O)[C@@](C)(O)C(F)(F)F)c(Cl)c2)cc1 | 0% |
| Cc1cc(C=c2sc3nc4ccccc4n3c2=O)c(C)n1-c1ccccc1 | 41.4% |
| CCOc1ccc(Cc2cc([C@@H]3O[C@H](CO)[C@@H](O)[C@H](O)[C@@H]3O)ccc2Cl)cc1 | 82.8% |
| CCOc1cc(C=C2C(=O)N(c3ccccc3)N=C2C)cc(Cl)c1OCC(=O)OC | 0% |
| CC(C=CC1=C(C)CCCC1(C)C)=CC=CC(C)=CC(=O)O | 169% |
| Cc1c(CN2CCN(C(=O)C(C)C)CC2)sc2c(N3CCOCC3)nc(-c3cnc(N)nc3)nc12 | 227% |
| C[C@]12CC[C@H](O)CC1=CC[C@@H]1[C@H]2CC[C@]2(C)C(c3cccnc3)=CC[C@H]12 | 6.86% [at 21.6 µM] |
| COc1ccc(-c2ccc3c(N4CCOC[C@H]4C)nc(N4CCOC[C@H]4C)nc3n2)cc1CO | -13.3% |
| Cc1ccc(NC(=O)c2cccc(C(C)(C)C#N)c2)cc1Nc1ccc2ncn(C)c(=O)c2c1 | 0% |
| COc1cc(Oc2ccnc3cc(OC)c(OC)cc23)ccc1NC(=O)NC(C)c1nccs1 (centres undefined) | 0% |
| COc1nc(-c2ccc3c(c2)OCO3)n(-c2ccc(NC(=O)CSc3ccccc3)cc2)n1 | 9.29% |
| CN(C(=O)c1ccc(F)cc1C(F)(F)F)C1CCN(c2nnc(-c3ccnn3C)c3ccccc23)CC1 | 0% |
| COc1ccc([C@@H]2CC(=O)c3c(O)cc(O[C@@H]4O[C@H](CO[C@@H]5O[C@@H](C)[C@H](O)[C@@H](O)[C@@H]5O)[C@@H](O)[C@H](O)[C@@H]4O)cc3O2)cc1O | 93.4% |

Reference: PubChem BioAssay (NCATS)
